Experimental data as given in PubChem BioAssay (NCATS).
Inconclusive results are not listed. The source made the active and inactive calls. Calls follow the shape of the dose curve; as a rule, active = well fitted curve in the direction sought with a large enough effect; inconclusive = small, poorly fitted or top-dose-only effect, or another doubt; inactive = no such curve, though single readings can be large; an effect the other way counts as inactive or inconclusive.

Experiments:
[1] = Quantitative High-Throughput drug screen in 47 multiple myeloma cell lines against the NCATS MIPE library collection: KMM1_JCRB cell viability assay (AID 1918960); also: nearly all actives have a fitted effect of over 30% in size
How it was run: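 ATP readout (CellTiter-Glo), 48 h drug incubation, 37 °C/5% CO2, 500 cells per well; normalisation to DMSO (100%) and media-only (0%) controls.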

[2] = Quantitative High-Throughput drug screen in 47 multiple myeloma cell lines against the NCATS MIPE library collection: Karpas417_ECACC cell viability assay (AID 1918961); details: Karpas417 myeloma viability, CellTiter-Glo ATP luminescence, 48 h; viability (% of DMSO): at 45.8 µM (top of the series)
How it was run: (§1)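 Steps: seed 500 cells per well; pin-transfer MIPE 4.0 library; incubate 48 h at 37C, 5% CO2, humidified; add CellTiter-Glo, 5 min room temperature; read luminescence.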

[3] = Quantitative High-Throughput drug screen in 47 multiple myeloma cell lines against the NCATS MIPE library collection: KHM11_PLB cell viability assay (AID 1918962); also: nearly all actives have a fitted effect of over 35% in size
How it was run: (§2)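 Luminescent ATP measurement with CellTiter-Glo gives viability, scaled between DMSO-only wells (100%) and media-only wells (0%). Cells, 500 per well, faced library compounds for 48 hours at 37C.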

[4] = Quantitative High-Throughput drug screen in 47 multiple myeloma cell lines against the NCATS MIPE library collection: JIM1_ECACC cell viability assay (AID 1918964)
How it was run: (§3)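 Primary qHTS used for cherry-picking: cells at 500/well, library compounds for 48 h (37C, 5% CO2), luminescent ATP assay.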

[5] = Quantitative High-Throughput drug screen in 47 multiple myeloma cell lines against the NCATS MIPE library collection: KMS27_JCRB cell viability assay (AID 1918970); details: KMS27 myeloma cells, CellTiter-Glo ATP viability, 48 h; viability (% of DMSO): at 45.8 µM (top of the series); also: nearly all actives have a fitted effect of over 30% in size
How it was run: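 Each line is seeded at 500 cells per well and treated with library compounds for 48 hours under 37 °C, 5% CO2. CellTiter-Glo is then added for 5 min at room temperature before median relative luminescence is recorded.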

[6] = Quantitative High-Throughput drug screen in 47 multiple myeloma cell lines against the NCATS MIPE library collection: KMS12BM_JCRB cell viability assay (AID 1918971); also: nearly all actives have a fitted effect of over 35% in size
How it was run: (§4)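 Approved and investigational drugs from MIPE 4.0 were added by pin tool to 500 cells per well. After 48 hours at 37C, ATP-based CellTiter-Glo luminescence indicated remaining viability.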

[7] = Quantitative High-Throughput drug screen in 47 multiple myeloma cell lines against the NCATS MIPE library collection: MOLP8_DSMZ cell viability assay (AID 1918977); also: nearly all actives have a fitted effect of over 45% in size
How it was run: (§5)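 Inhibition of viability over 48 h was scored by ATP content (CellTiter-Glo) in 500-cell wells. Zero and full viability were defined by media-only and DMSO-only wells.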

[8] = Quantitative High-Throughput drug screen in 47 multiple myeloma cell lines against the NCATS MIPE library collection: NCIH929_DSMZ cell viability assay (AID 1918978); also: nearly all actives have a fitted effect of over 35% in size
How it was run: as §5

[9] = Quantitative High-Throughput drug screen in 47 multiple myeloma cell lines against the NCATS MIPE library collection: OCIMY1_PLB cell viability assay (AID 1918979); also: nearly all actives have a fitted effect of over 35% in size
How it was run: as §5

[10] = Quantitative High-Throughput drug screen in 47 multiple myeloma cell lines against the NCATS MIPE library collection: JIM3_ECACC cell viability assay (AID 1918963; also: nearly all actives have a fitted effect of over 35% in size)
How it was run: as §2

[11] = Quantitative High-Throughput drug screen in 47 multiple myeloma cell lines against the NCATS MIPE library collection: INA6_PLB cell viability assay (AID 1918965; also: nearly all actives have a fitted effect of over 55% in size)
How it was run: as §1

[12] = Quantitative High-Throughput drug screen in 47 multiple myeloma cell lines against the NCATS MIPE library collection: Karpas25_ECACC cell viability assay (AID 1918968; also: nearly all actives have a fitted effect of over 35% in size)
How it was run: as §3

[13] = Quantitative High-Throughput drug screen in 47 multiple myeloma cell lines against the NCATS MIPE library collection: KMS12PE_JCRB cell viability assay (AID 1918972); also: nearly all actives have a fitted effect of over 30% in size
How it was run: as §1

[14] = Quantitative High-Throughput drug screen in 47 multiple myeloma cell lines against the NCATS MIPE library collection: KMS20_JCRB cell viability assay (AID 1918973); also: nearly all actives have a fitted effect of over 45% in size
How it was run: as §3

[15] = Quantitative High-Throughput drug screen in 47 multiple myeloma cell lines against the NCATS MIPE library collection: KMS21BM_JCRB cell viability assay (AID 1918974); details: ATP luminescence, 48 h; viability: at 45.8 µM (top of the series)
How it was run: as §3

[16] = Quantitative High-Throughput drug screen in 47 multiple myeloma cell lines against the NCATS MIPE library collection: MMM1_PLB cell viability assay (AID 1918976); also: nearly all actives have a fitted effect of over 35% in size
How it was run: as §5

[17] = Quantitative High-Throughput drug screen in 47 multiple myeloma cell lines against the NCATS MIPE library collection: MM1S_ATCC cell viability assay (AID 1918980); also: nearly all actives have a fitted effect of over 45% in size
How it was run: as §5

[18] = Quantitative High-Throughput drug screen in 47 multiple myeloma cell lines against the NCATS MIPE library collection: JJN3_DSMZ cell viability assay (AID 1918966; also: nearly all actives have a fitted effect of over 50% in size)
How it was run: as §3

[19] = Quantitative High-Throughput drug screen in 47 multiple myeloma cell lines against the NCATS MIPE library collection: H1112_PLB cell viability assay (AID 1918967; also: nearly all actives have a fitted effect of over 30% in size)
How it was run: as §3

[20] = Quantitative High-Throughput drug screen in 47 multiple myeloma cell lines against the NCATS MIPE library collection: KMS26_JCRB cell viability assay (AID 1918975); also: nearly all actives have a fitted effect of over 45% in size
How it was run: as §4
Potency is read from the fitted curve at half-maximal effect.

Row | SMILES | Potency [1] | Potency [2] | Potency [3] | Potency [4] | Potency [5] | Potency [6] | Potency [7] | Potency [8] | Potency [9] | Potency [10] | Potency [11] | Potency [12] | Potency [13] | Potency [14] | Potency [15] | Potency [16] | Potency [17] | Potency [18] | Potency [19] | Potency [20]
1 | COC(=O)N1CCN(Cc2cccc(NC(=O)Nc3ccc(C)nc3)c2F)CC1 | inactive | 0.0047 µM (active) | inactive | inactive | inactive | 20.9 µM (active) | inactive | inactive | inactive |  |  |  |  |  |  |  |  |  |  | 
2 | NS(=O)(=O)c1ccc(Nc2nc(OCC3CCCCC3)c3[nH]cnc3n2)cc1 | 18.7 µM (active) | 14.8 µM (active) | 26.4 µM (active) | 20.9 µM (active) |  | 26.4 µM (active) |  | 4.18 µM (active) | inactive | 20.9 µM (active) | 3.32 µM (active) | 13.2 µM (active) | 20.9 µM (active) | 20.9 µM (active) | 4.18 µM (active) | 2.09 µM (active) | 18.7 µM (active) |  |  | 
3 | C[C@@H]1O[C@@H](O[C@H]2CC[C@@]3(C)[C@H](CC[C@@H]4[C@H]3C[C@@H](O)[C@]3(C)[C@@H](C5=CC(=O)OC5)CC[C@]43O)C2)C[C@H](O)[C@@H]1O[C@H]1C[C@H](O)[C@H](O[C@H]2C[C@H](O)[C@@H](O)[C@@H](C)O2)[C@H](C)O1 (stereo in doubt) | 0.0762 µM (active) | 0.152 µM (active) | 0.152 µM (active) | 0.0679 µM (active) | 0.0959 µM (active) | 0.215 µM (active) | 0.152 µM (active) | 0.34 µM (active) | 0.241 µM (active) | 0.191 µM (active) | 0.171 µM (active) |  | 0.054 µM (active) |  | 0.215 µM (active) | 0.171 µM (active) | 0.34 µM (active) | 0.34 µM (active) | 0.34 µM (active) | 0.27 µM (active)
4 | O[C@@H](COc1cccc2ncccc12)CN1CCN(C2c3ccccc3[C@@H]3[C@H](c4ccccc42)C3(F)F)CC1 (stereo partly drawn) | inactive | inactive | 16.6 µM (active) |  |  | 23.5 µM (active) | 23.5 µM (active) | 11.8 µM (active) |  | 13.2 µM (active) |  |  | inactive |  |  | 26.4 µM (active) | 7.43 µM (active) | 14.8 µM (active) |  | 
5 | CC(C)[C@H](O)C(=O)N[C@@H](C)C(=O)N[C@@H]1C(=O)N(C)CCc2ccccc21 | inactive | 0.0021 µM (active) | inactive | inactive | inactive |  |  | 16.6 µM (active) | inactive | inactive |  |  | inactive |  |  | 23.5 µM (active) |  |  | inactive | inactive
6 | Nc1ncnc2c1ncn2[C@@H]1O[C@H](CO)[C@@H](O)[C@@H]1O | 1.32 µM (active) | 0.118 µM (active) |  | 7.43 µM (active) | 0.418 µM (active) |  |  | 8.33 µM (active) | inactive | inactive | 3.32 µM (active) | 5.26 µM (active) | 1.66 µM (active) |  | 0.209 µM (active) |  | 0.743 µM (active) |  | inactive | 16.6 µM (active)
7 | CC[C@H](NC(=O)[C@H](C)NC)C(=O)N1C[C@@H](O)C[C@H]1Cc1c(-c2[nH]c3cc(F)ccc3c2C[C@H]2C[C@H](O)CN2C(=O)[C@H](CC)NC(=O)[C@H](C)NC)[nH]c2cc(F)ccc12 | 14.8 µM (active) |  | inactive | 2.09 µM (active) |  | inactive | inactive | 20.9 µM (active) |  | 1.48 µM (active) | 11.8 µM (active) | 16.6 µM (active) | 11.8 µM (active) |  | 0.526 µM (active) |  | 3.32 µM (active) | inactive | 11.8 µM (active) | 
8 | CCc1cc(-c2n[nH]c(C)c2-c2ccc3c(c2)OCCO3)c(O)cc1O | 3.72 µM (active) |  | 4.69 µM (active) | 5.9 µM (active) | 5.9 µM (active) | 5.26 µM (active) | 2.64 µM (active) | 8.33 µM (active) |  | 8.33 µM (active) | 4.69 µM (active) | 7.43 µM (active) | 5.26 µM (active) |  |  |  | 8.33 µM (active) | 4.18 µM (active) | 8.33 µM (active) | 5.26 µM (active)
9 | CNC(=O)[C@H](CC1=CN=C2C=CCC=C12)NC(=O)[C@@H](CC(=O)NO)CC(C)C | 0.148 µM (active) | 0.0209 µM (active) |  | 0.0833 µM (active) | 0.0935 µM (active) | inactive |  | 23.5 µM (active) | inactive | 26.4 µM (active) | 33.2 µM (active) |  | 0.105 µM (active) |  | 0.105 µM (active) |  | 3.32 µM (active) |  | 14.8 µM (active) | inactive
10 | O=C(O)C1=NC(C(=O)O)CC(C=CN2c3cc(O)c(OC4OC(CO)C(O)C(O)C4O)cc3CC2C(=O)O)=C1 (stereo not drawn) | inactive | inactive |  | inactive | inactive |  |  | inactive |  | inactive | inactive | inactive | inactive |  |  | 23.5 µM (active) | inactive |  | inactive | 
11 | Nc1ncnc2c1c(-c1cccc(OCc3ccccc3)c1)cn2C1CC(CN2CCC2)C1 (stereo not drawn) | 0.372 µM (active) |  | 16.6 µM (active) | 0.469 µM (active) | 1.87 µM (active) |  |  | 0.418 µM (active) |  | 0.332 µM (active) | 20.9 µM (active) | 1.18 µM (active) | 16.6 µM (active) | 3.72 µM (active) |  | 2.96 µM (active) | 2.96 µM (active) | 4.69 µM (active) |  | 4.69 µM (active)
12 | CN(C)S(=O)(=O)c1ccc2c(c1)C(=Cc1cc3c([nH]1)CCCC3)C(=O)N2 | inactive | 1.32 µM (active) |  |  | 3.32 µM (active) | 8.33 µM (active) |  | 18.7 µM (active) |  | 11.8 µM (active) | 3.72 µM (active) |  |  |  |  | 18.7 µM (active) | 20.9 µM (active) | 4.69 µM (active) |  | 
